The whole screen tested about 300,000 compounds, of which about 4,000 (1.3%) were called active. The entries come from a sample that favours actives as a whole. A number with no mark means an inactive call.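 Rule for the calls: active = mean replicate score, as percent of positive control median, at least 50; inconclusive = mean below 50 but one replicate at or above 50; inactive = mean and every replicate below 50.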
Assay: S. pyogenes SKKanGAS growth inhibitors in kanamycin, primary screen, streptokinase expression inhibitor project, SKKanGAS strain, BacTiter-Glo luminescence (AID 1662);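 note: strain carries kanamycin resistance gene driven by streptokinase promoter and grows in 40 µg/ml kanamycin; loss of luminescence reflects streptokinase promoter inhibition or plain growth inhibition; 0% = median of DMSO wells and 100% = positive control at its reference dose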
Details: 6 h, at 7.5 µM, active compounds read high

SMILES	inhibition
CN(C)c1ccc(/C=N/N(Cc2ccccc2)c2ccccc2)cc1	-5.9%
CC(C)(C)NC(=O)CN(C(=O)c1ccc(Cl)nc1)c1cccc2ccccc12	-17.5%
CCOc1cc(-c2cc(-c3ccc(NC(C)=O)cc3)nc(N)c2C#N)ccc1O	83.8% (active)
COc1ccc(C(CNC(=O)c2cccc(S(=O)(=O)Nc3ccccc3Cl)c2)N2CCOCC2)cc1 (configuration not stated)	67.6% (active)
Cc1nc(NC(=O)c2ccc3c(c2)OCCO3)ccc1Br	-9.44%
Cc1cccc(CSc2nnc(NC(=O)CSc3nnc(C)s3)s2)c1	7.83%
CC(C)c1ccccc1OCC(O)CN(CC(O)COc1cccc2ccccc12)C(C)C (configuration not stated)	97.9% (active)
CC(CC(=O)Nc1cc(C(F)(F)F)ccc1Cl)c1ccccc1 (configuration not stated)	24.4%
CS(=O)(=O)N(Cc1ccccc1Cl)c1ccc(C(=O)NCc2cccnc2)cc1	-5.28%
COc1ccc(CCNC(=O)CCCCCNC(=O)N2CCn3c2nc2ccccc23)cc1OC	3.33%
Cc1ccsc1CNn1cnnc1SCc1ccccc1F	-0.394%
CC1Cc2cc(/C(O)=C3\C(=O)C(=O)N(Cc4cccnc4)C3c3ccccc3F)ccc2O1 (configuration not stated)	12.9%
O=c1[nH]c(CCl)nc2cc(-c3ccc(Cl)cc3)sc12	29.5%
CCCCCCOc1ccc(OC(=O)c2cccnc2)cc1	-1.41%
CCOCCCNC(=O)c1ccc(CS(=O)(=O)c2cccc(C(F)(F)F)c2)o1	-1.72%
Cc1nn(C)c(C)c1S(=O)(=O)N1CCC(CO)(Cc2ccc(Cl)cc2)CC1	-2.57%
CCOC(=O)c1cc(-c2ccc(F)cc2)n(CC(=O)NCc2ccccn2)c1C	-1.39%
O=C1NC(=Nc2ccc(Cl)cc2)SC1Cc1cccc(Cl)c1Cl (configuration not stated)	61.1% (active)
CN(C)c1nc(=Nc2cccc(Cl)c2)ss1	53.2% (active)
COC(=O)N/N=C/c1ccc(-c2ccc(Cl)c(Cl)c2)o1	-12.4%
O=C(COC(=O)c1ccccc1SCC(=O)N1CCCC1)Nc1ccccc1OC(F)F	34%
Cc1cc(N)n2nc(-c3ccc(C(C)(C)C)cc3)cc2n1	38.2%
Cc1cc(C(F)(F)F)nn1-c1nc(-c2ccco2)cc(C(F)(F)F)n1	7.56%
N#Cc1ccc(Oc2cc(C(F)(F)F)nc(-c3ccccn3)n2)cc1	-2.81%
CN(C)CCNC(=O)c1[nH]nc2c1CCc1ccccc1-2	-5.17%
O=C(CC1CCCCC1)Nc1c2c(nn1-c1ccc(F)cc1)CS(=O)(=O)C2	-9.45%
COc1cccc(OC)c1C(=O)NC(=S)Nc1ccc(N2CCOCC2)c(Cl)c1	4.82%

Source: PubChem BioAssay AID1662 (Broad Institute, 2009)
